The values that follow come from PubChem BioAssay AID1851 (National Center for Advancing Translational Sciences (NCATS), 2009).

Hit rate of the full screen: of about 16,000 compounds, about 5,100 (32%) were called active. Not shown: some 25% with an inconclusive outcome. This is one part of the list. A number with no mark means an inactive call. Calls come from the whole dose curve; as a rule, active = well fitted curve in the direction sought with a large enough effect; inconclusive = small, poorly fitted or top-dose-only effect, or effect the other way; inactive = no such curve, though single readings can be large or run the other way.
% is set by controls: 0 for no effect and ±100 for the full control effect.

For the assay, the target named is Cytochrome P450 3A4 (Homo sapiens) (UniProt P08684). In words: Cytochrome panel assay with activity outcomes. To be noted: recombinant CYP, pro-luciferin dealkylation, luminescence, p450-cyp3a4; series mostly up to 57.1 µM; activity, negative = inhibition: at the top concentration.
Cytochrome P450 3A4 (Homo sapiens), sequence (P08684 whole entry, looked up): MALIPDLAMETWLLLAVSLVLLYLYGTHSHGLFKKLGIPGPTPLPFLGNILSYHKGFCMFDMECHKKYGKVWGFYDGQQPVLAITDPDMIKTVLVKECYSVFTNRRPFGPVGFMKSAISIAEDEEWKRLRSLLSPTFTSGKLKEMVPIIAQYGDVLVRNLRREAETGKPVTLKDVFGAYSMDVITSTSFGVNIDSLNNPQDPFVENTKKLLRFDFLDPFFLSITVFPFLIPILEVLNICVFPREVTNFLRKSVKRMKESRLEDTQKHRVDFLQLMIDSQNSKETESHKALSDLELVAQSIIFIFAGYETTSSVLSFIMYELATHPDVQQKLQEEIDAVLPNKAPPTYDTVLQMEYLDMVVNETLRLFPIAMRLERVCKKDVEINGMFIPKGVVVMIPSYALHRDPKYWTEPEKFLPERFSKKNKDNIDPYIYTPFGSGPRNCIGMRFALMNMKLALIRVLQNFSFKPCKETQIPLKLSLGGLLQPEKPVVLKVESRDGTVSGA
With `COc1ccc(C2/C(=C(/O)c3ccccc3)C(=O)C(=O)N2c2ccccn2)c(OC)c1` (stereo not drawn), the activity, negative = inhibition was 1.16% [at 2.29 µM].
By AC50 is commonly meant the midpoint of the concentration-response curve, whichever way the signal moves. For the molecule `O=C(CCC1CCCCC1)Nc1c2c(nn1-c1ccc(F)cc1)CS(=O)(=O)C2`, the concentration at half-maximal activity (AC50) is 5.62 µM (active).
Turning to `Cc1cccc(CN(C)CCc2ccccn2)c1`, the “activity, negative = inhibition” value is -16.6%.
With `FC(F)(F)c1ccccc1-c1nc(NC2CCNCC2)c2ccccc2n1`, the “activity, negative = inhibition” value is -4.54%.
For `O=C(Nc1cc(C(F)(F)F)ccc1N1CCCCC1)c1ccc(Br)o1`, the “activity, negative = inhibition” value is -26.6%.
On to `C/C(CCC(=O)OC[C@@H]1O[C@H](C#Cc2ccccc2)C=C[C@@H]1Oc1ccc(C)cc1)=N/OC[C@@H](O)[C@H]1O[C@H]2OC(C)(C)O[C@H]2[C@@H]1O`, for which the AC50 is 3.98 µM (active).
As to `O=C(O)c1cccc(N2CCCC2=O)c1`, the AC50 was 8.91 µM (active).
Consider `Cc1ccc(/C=N/NC(=O)Cn2nccc2C)o1`, for which the “activity, negative = inhibition” value was -10.5%.
Regarding `COc1ccc(CC(=S)N2CCOCC2)cc1OC`, the activity, negative = inhibition was -2.8% [at 2.29 µM].
For `CC(=O)N1CCC[C@@]2(CCN(c3ncccn3)C2)C1`, the “activity, negative = inhibition” value was -5.73%.
Regarding `Oc1ccc(-c2[nH]ncc2-c2ccc(Cl)cc2)c(O)c1`, the concentration at half-maximal activity (AC50) was 0.562 µM (active).
In the case of `O=C(COc1ccccc1)Nc1cc(C(F)(F)F)ccc1N1CCCC1`, the half-maximal activity concentration (AC50) was 3.98 µM (active).
Turning to `COc1cc(OC)cc(C(=O)NCC(=O)OC2CCOC2=O)c1` (stereo not drawn), the AC50 is 25.1 µM (active).
As for `O=C(Cc1ccc(Cl)cc1)N1CCN(C(=O)c2ccco2)CC1`, the “activity, negative = inhibition” value is 2.03%.
`CCCn1c(=O)c2[nH]c(C3CCCC3)nc2n(CCC)c1=O`: the “activity, negative = inhibition” value was -26.8%.
In the case of `Cc1ccc2ncc([N+](=O)[O-])n2c1`, the “activity, negative = inhibition” value is 12.5%.
Turning to `CCOC(=O)CCN1C(=O)[C@H]2[C@H]3[C@H](O)[C@H](O)C/C(=N/OCC(C)C)[C@@H]3CC[C@@H]2C1=O`, the activity, negative = inhibition was -27.7% [at 11.4 µM].
As to `O=C(Nc1ccnc(-c2cccnc2)n1)c1cccc(Cl)c1Cl`, the AC50 was 4.47 µM (active).
Same read-out and setting: next, `O=C(NCCc1c[nH]c2ccccc12)[C@H]1C[C@@H]1[C@H](NP(=O)(c1ccccc1)c1ccccc1)c1ccccc1`: 1.58 µM (active).
Take `COc1ccc(/C=C/c2ccncc2)cc1`: the AC50 is 1.58 µM (active).
For the molecule `CC(C)c1nnc(NC(=O)c2sc3ccccc3c2Cl)s1`, the “activity, negative = inhibition” value was 7.5%.
`O=C(O)/C=C\C(=O)Nc1ccccn1`: the activity, negative = inhibition was -10.9% [at 11.4 µM].
In the case of `CC(=O)N1CCC2(CCN(Cc3ccccc3)CC2)CC1`, the “activity, negative = inhibition” value is -7.61%.
Consider `CS(=O)(=O)Nc1cccc(-c2nc(Nc3ccccc3)c3ccccc3n2)c1`, for which the AC50 was 10 µM (active).
As for `COc1cc(/C=N/NC(=O)c2cccc([N+](=O)[O-])c2)ccc1OCc1ccc(C)cc1`, the AC50 was 1.41 µM (active).
Regarding `Cc1cc(C)c(Cn2cnc(-c3ccc([N+](=O)[O-])cc3)c2)c(C)c1`, the AC50 is 7.94 µM (active).
`O=C(Nc1cc2c(oc1=O)CCCC2=O)c1ccc(Cl)cc1`: the “activity, negative = inhibition” value is -7.77%.
For `CC(C)(C)c1ccc(COC(=O)CNC(=O)CNC(=O)Cc2ccccc2)cc1`, the AC50 was 12.6 µM (active).
As for `Cc1nc2c(ccc3nc(NC(=O)c4ccc5c(c4)OCCO5)sc32)s1`, the AC50 is 6.31 µM (active).
`CC[C@@]1(O)C(=O)OCc2c1cc1n(c2=O)Cc2cc3c(CN(C)C)c(O)ccc3nc2-1`: the activity, negative = inhibition is -2.47% [at 11.4 µM].
For `Cc1ccccc1-c1nc(NC2CCNCC2)c2ccccc2n1`, the “activity, negative = inhibition” value was -20.4%.
Regarding `CC(=O)c1cc2c(cc1NC(=O)c1c(-c3ccccc3)noc1C)OCO2`, the concentration at half-maximal activity (AC50) was 1.58 µM (active).
On to `CC1=NN(c2ccc(S(=O)(=O)O)cc2)C(=O)/C1=C\c1ccc(Cl)cc1`, for which the activity, negative = inhibition was 2.74% [at 11.4 µM].
Same read-out and setting: the value for `CC(Oc1ccccc1)C(=O)Nc1nc2c(s1)C(=O)CC(C)(C)C2` (stereo not drawn) was -14.5%; that for `Cc1ccc(OCC(=O)NC2=NCCS2)cc1` was -22.5% [at 11.4 µM].
As for `COc1ccccc1CN1CCC2(CC1)CCN(C(=O)c1ccco1)CC2`, the “activity, negative = inhibition” value was -6.89%.
Take `Oc1ccc(C2Nc3cccc4cccc(c34)N2)c(O)c1`: the AC50 was 15.8 µM (active).
As for `C[C@H]1CN(S(=O)(=O)c2cccc3cnccc23)CCN1`, the half-maximal activity concentration (AC50) was 10 µM (active).
With `O=C1C=C(Nc2nc(C(=O)O)cc(=O)[nH]2)c2ccccc2C1=O`, the activity, negative = inhibition was -12.4% [at 11.4 µM].
As for `C/C(=N\N=C(c1ccccc1)c1ccccc1)c1cccs1`, the AC50 was 14.1 µM (active).
As to `c1csc(CNc2ncncc2-c2ccoc2)c1`, the AC50 is 2 µM (active).
`c1ccc(-c2nc3ccccn3c2NCc2ccc3c(c2)OCO3)cc1`: the concentration at half-maximal activity (AC50) was 0.501 µM (active).
On the same count and under the same terms, next, `Cc1cnc(CNc2ncnc3ccc(-c4ccccc4C)cc23)cn1`: 3.98 µM (active).
For the molecule `Cc1ccc(NC(=O)c2cc(Cl)nc3ccccc23)cc1`, the AC50 is 10 µM (active).
Take `COc1ccc(C(=O)N2CCC3(CC2)CN(C(=O)Nc2ccccc2)C3)cc1`: the “activity, negative = inhibition” value is -7.5%.
With `CCSc1nc2c(c(=O)[nH]1)C(c1ccncc1)C(C(=O)OC(C)C)=C(C)N2` (stereo not drawn), the AC50 is 1.12 µM (active).
Regarding `CC(C)SC(=N)N`, the “activity, negative = inhibition” value was -8.48%.
For the molecule `NC1=N[C@H](c2ccc(Cl)cc2)N(c2ccc(S(=O)(=O)Nc3ncccn3)cc2)C(N)=N1`, the activity, negative = inhibition was 6.25% [at 11.4 µM].
`CCOC(=O)Cn1c(=O)oc2cc(S(=O)(=O)NCCc3ccc(OCC)c(OCC)c3)ccc21`: the AC50 is 12.6 µM (active).
On to `CCCNC(=S)Nc1ccc(Br)cc1`, for which the “activity, negative = inhibition” value is -29.9%.
Turning to `COc1cc(C)cc2c(-c3c(O)cc(O)c4c3C[C@H](C)N[C@@H]4C)cc(-c3cc(-c4c(O)cc(O)c5c4C[C@H](C)N[C@@H]5C)c4cc(C)cc(OC)c4c3O)c(O)c12`, the activity, negative = inhibition is -3.16% [at 11.4 µM].
`COc1cccc(Nc2ncc3nc(-c4ccccc4)c(=O)n(C)c3n2)c1`: the “activity, negative = inhibition” value was -0.713%.
As for `CN1CCN(C(=O)c2ccc3c(=O)n4c(nc3c2)CCCCC4)CC1`, the “activity, negative = inhibition” value is -14.7%.
In the case of `CCOc1cc2c(C)cc(=O)oc2cc1Cl`, the “activity, negative = inhibition” value was -19.3%.
Consider `O=C(COc1ccc([N+](=O)[O-])cc1)Nc1ccc(C(=O)NCc2cccnc2)cc1`, for which the AC50 was 12.6 µM (active).
Turning to `c1ccc(CNc2nc(-c3ccc4c(c3)OCO4)nc3ccccc23)cc1`, the AC50 was 1 µM (active).
For the molecule `Cc1cc(NCc2ccccn2)ccc1Br`, the AC50 is 12.6 µM (active).
Take `C[N+](C)(N)Cc1csc(-c2ccc(Cl)cc2)n1`: the activity, negative = inhibition was -0.841% [at 11.4 µM].
With `O=C(CN1CCN(S(=O)(=O)c2ccc(F)cc2)CC1)Nc1ccc2c(c1)OCO2`, the AC50 was 2 µM (active).
Regarding `Cc1cc(NC(=O)c2cc(C(C)C)on2)no1`, the “activity, negative = inhibition” value is -1.14%.
Turning to `O=c1nc(-c2ccccc2)cc(C(F)(F)F)[nH]1`, the “activity, negative = inhibition” value was 6.38%.
As to `N[C@H](C(=O)O)C1[C@H](C(=O)O)[C@H]1C(=O)O` (stereo partly drawn), the “activity, negative = inhibition” value is -11.1%.
In the case of `NS(=O)(=O)c1cc(C(=O)O)cc(N2CCCC2)c1Oc1ccccc1`, the “activity, negative = inhibition” value is -10.8% [at 25.6 µM].
For the molecule `COc1ccc(-n2c(=O)cnc3cnc(Oc4cccc(Cl)c4)nc32)cc1`, the half-maximal activity concentration (AC50) was 10 µM (active).
Consider `COC(=O)N1CCC[C@@]2(CCN(C(=O)Nc3ccccc3)C2)C1`, for which the “activity, negative = inhibition” value was -17.2%.
Still for that read-out and setting: the value for `COc1ccc(NC(=O)N2CC3(CCN(C(=O)c4cccn4C)CC3)C2)cc1` was 8.86%; that for `CN1C(=O)C(CC(N)=O)N(NC(=O)c2ccc(Cl)cc2)C1=S` (stereo not drawn) was -10.7%.
As to `Cc1nc2sc(C#N)c(N)c2c2c1CCCC2`, the AC50 is 14.1 µM (active).
Take `Cc1nc2ccccn2c1/C(O)=C1\C(=O)C(=O)N(CCN2CCOCC2)C1c1cccnc1` (stereo not drawn): the “activity, negative = inhibition” value is -19.1%.
Same read-out and setting: the value for `Cc1nc2c(C)cccn2c1/C(O)=C1\C(=O)C(=O)N(CCN2CCOCC2)C1c1cccs1` (stereo not drawn) was -26.2%.
For `CCc1nnc(NC(=O)CCC(=O)NCc2ccccc2OC)s1`, the “activity, negative = inhibition” value was -29.3%.
Consider `Cn1cccc1C(=O)N1CCC2(CC1)CN(C(=O)Nc1ccccc1)C2`, for which the “activity, negative = inhibition” value is 17.1%.
With `BrC(c1cccc2ccccc12)c1cccc2ccccc12`, the activity, negative = inhibition was -10.7% [at 11.4 µM].
In the case of `COCC(=O)N1CCC2(CCN(Cc3ccccc3)CC2)CC1`, the “activity, negative = inhibition” value is -24.6%.
Turning to `c1cc(NC2CC2)nc(-c2ccoc2)n1`, the concentration at half-maximal activity (AC50) is 5.01 µM (active).
On the same count and under the same terms, next, `N=C1/C(=C\c2ccc(SCc3ccco3)o2)C(=O)N=C2SC=NN12`: 3.98 µM (active).
Regarding `Cc1cc(-c2ccc(/C=N/n3cnnc3)o2)c([N+](=O)[O-])cc1C`, the “activity, negative = inhibition” value was 16.7%.
Consider `CC1CCCCN1c1nc(-c2ccncc2)nc2ccccc12` (stereo not drawn), for which the AC50 was 0.631 µM (active).
Turning to `CCCCOc1ccc(S(=O)(=O)Nc2cccnc2)cc1`, the AC50 is 2.51 µM (active).
As to `O=C(Nc1ccc2oc(-c3ccccc3F)nc2c1)c1ccc2c(c1)OCCO2`, the AC50 was 3.16 µM (active).
`COc1cc(C(=O)NC(=S)Nc2cccc(-c3cc4ccccc4oc3=O)c2)cc(OC)c1OC`: the AC50 is 6.31 µM (active).
For the molecule `CCCCc1ccc(-c2csc(/C(C#N)=C/c3ccc(C)o3)n2)cc1`, the half-maximal activity concentration (AC50) is 12.6 µM (active).
Take `O=c1c2ccccc2nc(-c2ccc(Br)cc2)n1Cc1ccccc1`: the “activity, negative = inhibition” value is -24.8%.
On to `CC(C)(C)c1[nH]nc2c1C(c1ccc(OC(=O)c3ccco3)cc1)C(C#N)=C(N)O2` (stereo not drawn), for which the AC50 was 2.24 µM (active).
Consider `S=C(S)NCCN1CCNCC1`, for which the “activity, negative = inhibition” value was -13.6% [at 11.4 µM].
Consider `CC(C)OCCCN1C(=O)c2ccccc2C1C(=O)NC1CCCCC1` (stereo not drawn), for which the AC50 was 12.6 µM (active).
Consider `O=C(COc1ccccc1-c1ccccc1)N/N=C/c1cccc2ccccc12`, for which the activity, negative = inhibition was 1.08% [at 2.29 µM].
For the molecule `O=[N+]([O-])c1ccc(N2CCCC2)cc1N1CCCC1`, the “activity, negative = inhibition” value is -24.1%.
With `Cc1ccc(C)c(NC(=O)Cn2nnc(C(=O)NCc3cccs3)c2N)c1`, the “activity, negative = inhibition” value was -15.7%.
`COc1cccc(-c2nccc(NCc3ccccc3OC)n2)c1`: the AC50 is 2.51 µM (active).
With `COc1ccc(N(C(=O)COc2ccccc2OC)S(=O)(=O)c2ccc(C)cc2)cc1`, the AC50 was 25.1 µM (active).
Consider `C[C@H](NC[C@H](O)CP(=O)(O)Cc1ccccc1)c1ccc(Cl)c(Cl)c1`, for which the “activity, negative = inhibition” value is -13.6%.
As to `CC(=O)NCCNc1ncnc2ccc(-c3ccc4c(c3)OCO4)cc12`, the concentration at half-maximal activity (AC50) was 5.01 µM (active).
For `Cc1cc(N2CCN(C)CC2)n2nc(-c3ccc(Cl)cc3)nc2n1`, the “activity, negative = inhibition” value was -14.4% [at 11.4 µM].
In the case of `COC(=O)N1CCC2(CCN(C(=O)NC(C)C)CC2)CC1`, the “activity, negative = inhibition” value is -3.12%.
Still for that read-out and setting: the value for `CC(C)=CCC1=C(OCC(=O)O)C(=O)c2ccccc2C1=O` was -24.9% [at 11.4 µM]; that for `N[C@H](C(=O)O)c1nn[nH]n1` was -1.46%.
`O=S(=O)(c1ccccc1)N1CCC[C@@]2(CCN(C(c3ccccc3)c3ccccc3)C2)C1`: the concentration at half-maximal activity (AC50) was 3.16 µM (active).
